# Unmarked numbers belong to inactive results.
# Tests used:
# [1] = system: Schistosoma mansoni schistosomula (NMRI); assay: phenotypic severity score (0-4); higher = more antischistosomal effect, active = 2 or more; conditions: 10 µM
# [2] = system: Schistosoma mansoni schistosomula (Liberian); assay: drug effect (1 - score/DMSO control score) (fraction); higher = more antischistosomal effect, active = 0.5 or more; extreme values may be limits of the assay; conditions: 10 µM
# In short: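 Drug effect was calculated by comparing the mean score of the test wells with the mean score of the DMSO wells, and any negative value was set to zero. Duplicate wells of 50 Liberian-strain S. mansoni schistosomula, mechanically transformed from cercariae and pre-incubated at least 12 h, received 10 µM compound in Medium 199 with 5% FCS at 37 °C, 5% CO2, with 0.1% DMSO in the comparison wells. Visual scoring at 10× took place at 24, 48 and 72 h on a quarter-point scale from 3 (normal) to 0 (dead), and a plate counted only if its DMSO wells averaged at least 2.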
# 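Wherever phenotypic severity score (0-4) is given: visual microscopic scoring of shape, motility and density changes versus 0.5% DMSO solvent controls, one point per descriptor, degeneracy or death scored 4, mean of duplicate wells.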
Compound,phenotypic severity score ([1]; 24 h),phenotypic severity score ([1]; 48 h),phenotypic severity score ([1]; 72 h),drug effect ([2]; 24 h),drug effect ([2]; 48 h),drug effect ([2]; 72 h)
NC(CC(=O)c1ccc(Cl)cc1Cl)C(Cl)(Cl)Cl (configuration not stated),0,0,0,0.0455,0.1,0.158
CC(=O)NC[C@@H]1CN(c2ccc(N3CCOCC3)c(F)c2)C(=O)O1,0,0,0,0.227,0.2,0.182
CNC(=O)c1cc(S(=O)(=O)N2CCN(c3ccccn3)CC2)cs1,0,0,0,0.1,0.135,0.111
CCc1c(C)nc(-n2nc(C)cc2NC(=O)c2ccccc2SC)[nH]c1=O,0,1,3 (active),0.273,0.95 (active),1 (active)
c1ccc(Oc2ccc(-c3cc(C4CCOCC4)[nH]n3)cc2)cc1,0,0,0,0.182,0.35,0.127
COc1ccc(C2(C(=O)Nc3ccc(Br)cc3)CCCC2)cc1,0,0,1,0.25,0.389,0.5 (active)
Cc1cc(C(=O)Nc2cnn(Cc3ccc(Cl)cc3Cl)c2)no1,0,0,0,0.182,0.1,0.127
O=C(N[C@H](Cc1ccccc1)C(=O)Nc1ccccc1N1CCOCC1)c1cccs1,0,0,0,0.2,0.167,0.188
CCc1ccc(S(=O)(=O)Nc2cc(CN3CCN(CCC(C)C)CC3)ccc2C)cc1,1,2 (active),4 (active),0.25,0.444,0.5 (active)
COc1ccc(C2=NN(C3CCCCCC3)C(=O)C2(C)C)cc1OCc1ccccn1,,,,0.273,0.4,0.4
Nc1nc2ccc(-c3cncc(Oc4ccc(F)cc4)c3)cc2[nH]1,2 (active),1,1,0.3,0.556 (active),0.688 (active)
CNC(=O)C1Cc2ccccc2N1C(=O)Cc1ccc(F)cc1 (configuration not stated),0,0,0,0.227,0.2,0.236
COc1cccc(-c2nc3c(N4CCCC4)cccc3n2CC2CCCN2)n1 (configuration not stated),4 (active),4 (active),4 (active),0.35,0.778 (active),0.75 (active)
Cc1ccc2oc(-c3cc(NC(=O)Cc4ccccc4)ccc3Cl)nc2c1,1,0,0,0.227,0.25,0.236
CNC(=O)CNc1nc(-c2ccccn2)nc2scc(-c3ccccc3)c12,0,0,0,0.105,0.111,0.125
CC(=O)NC[C@H]1CN(c2ccc(N3CCSCC3)c(F)c2)C(=O)O1,0,0,0,0.136,0.2,0.236
COc1ccc(Nc2ccccc2NC(=O)c2ccc(O)nc2)cc1,0,0,0,0.182,0.45,0.4
Cc1nnc(NCc2cccc(Cl)c2)c2ccccc12,0,0,0,< 0,0.25,0.127
Nc1ncc(Br)cc1-c1nc2cc(Cl)cnc2[nH]1,0,0,0,0.1,0.111,0.188
CC(C)(C)c1cnc(NC(=O)c2ccccc2O)s1,0,1,1,1 (active),1 (active),1 (active)
CC(C)C(Oc1cccc2ccccc12)C(=O)O (configuration not stated),0,0,0,< 0,< 0,0.0556
CC(C)(C)n1nc(Cc2ccc(F)c(Cl)c2)c2c(N)ncnc21,0,0,0,0.0811,0.167,0.188
COc1ccc(C2=NCCN2)cc1-c1cn(-c2cccc(C3=NCCN3)c2)nn1,0,0,0,0.1,0.111,0.25

Compound,phenotypic severity score ([1]; 24 h),phenotypic severity score ([1]; 48 h),phenotypic severity score ([1]; 72 h),drug effect ([2]; 24 h),drug effect ([2]; 48 h),drug effect ([2]; 72 h)
NCC(=O)N1CCn2c(nc(-c3ccccc3)c2Nc2ccc3c(c2)OCO3)C1,0,0,2 (active),0.297,0.444,0.688 (active)
Clc1ccc(CN2CCN(C3=NCCN3)CC2)cc1Cl,1,0,0,0.1,0.0556,0.125
CC1CC1C(=O)NC1CCN(CC2(c3ccccc3)CCCCC2)CC1 (configuration not stated),1,0,0,< 0,0.0811,0.222
CC(Oc1ccccc1)C(=O)Nc1nc(-c2ccccn2)cs1 (configuration not stated),2 (active),0,4 (active),0.297,0.5 (active),0.625 (active)
Nc1ccc2ncnc(Nc3ccc(OCc4cccc(F)c4)c(Cl)c3)c2c1,4 (active),4 (active),4 (active),0.3,0.622 (active),0.879 (active)
O=C(NCc1ccoc1)N1CCN(Cc2ccc3c(c2)OCO3)CC1,0,0,0,0.136,0.2,0.182
CC(=O)N1CCN(c2ccc(Oc3ccc(Cl)cc3O)cc2)CC1,0,0,0,0.1,0.027,0.0303
Cc1cc(C)n2nc(C(=O)Nc3cc(C(F)(F)F)ccc3N3CCOCC3)nc2n1,0,0,0,0.05,0.135,0.222
OC[C@H]1O[C@@H](n2c3ccc(Cl)cc3c3c(-c4cc5ccccc5o4)ncnc32)C(O)[C@H]1O (some centres not stated),0,0,0,0.158,0.111,< 0
OCCc1ccc(Nc2nccc(-c3nnc4ccccn34)n2)cc1,0,1,4 (active),0.2,0.556 (active),0.562 (active)
FC(F)(F)c1nnc2ccc(Cl)nn12,1,0,0,0.2,0.189,0.333
Cc1cc2ccccc2n1CC(=O)N1CC(C(=O)N2CCCCC2)Oc2ccccc21 (configuration not stated),0,1,0,0.05,0.027,0.111
CC(=O)NCC1CN(c2ccc(-c3ccc(CO)cc3)c(F)c2)C(=O)O1 (configuration not stated),0,1,0,0.1,0.111,0.0625
Nc1ncnc2c1c(-c1cnc3ccccc3c1)nn2CC1CCNCC1,0,0,0,0.2,0.278,0.5 (active)
O=C(C1CCN(c2nnnn2-c2ccccc2)CC1)N1CCc2ccccc2C1,0,0,0,0.135,0.111,0.25
CCc1nc2ccc(C(=O)NCc3ccc4c(c3)OCO4)cn2c1N(C)Cc1cccs1,0,0,0,< 0,0.1,0.167
CCCCCCCCCCCCCCCCOP(=O)([O-])OCC[N+](C)(C)C,0,0,0,0.05,0.243,0.273
CCCNC(=O)N1CCC2(CC1)CC(=O)c1cc(C)ccc1O2,0,0,0,0.1,0.15,0.111
CC[P](CC)(CC)=[Au][S][C@H]1O[C@@H](COC(C)=O)[C@H](OC(C)=O)[C@@H](OC(C)=O)[C@@H]1OC(C)=O,4 (active),4 (active),4 (active),1 (active),1 (active),1 (active)
Cc1nn2c(=O)c3c([nH]c2c1-c1ccc(Cl)cc1)CCCC3,0,0,0,0.136,0.2,0.127
COC(=O)c1c(NC(=O)c2cc3ccccc3oc2=O)sc2c1CCN(Cc1ccccc1)C2,0,3 (active),2 (active),0.4,0.222,0.556 (active)
Oc1c(I)cc(I)c2cccnc12,2 (active),1,2 (active),0.1,0.135,0.333

# Source: the supplement of paper PMC6805474
